Screens (PubChem)
Artemis inh – blocks endonuclease activity of human Artemis | Q96SD1 | recombinant Artemis, quenched FAM hairpin cleavage fluorescence | hit rate 0.78% among 30,000 | inhibition, % at 10 µM;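 active = at 10 µM dose, at least 30% inhibition, measured as corrected fluorescence normalized to stimulator and neutral control wells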
Of the large screens only hits and unclear results are named; the others gave an inactive call. The entries come from a sample that favours hits as a whole.

CCC(=O)N1CCN(c2ccc(NC(=S)NC(=O)c3cccc([N+](=O)[O-])c3)cc2)CC1	none
CC(=O)c1cc(C#N)c(Oc2ccc(Cl)cc2Cl)nc1C	none
CC1=NC(C)Cc2ccccc21 (centres undefined)	none
Cc1ccccc1Nc1cc2ccccc2c(=O)[nH]1	Artemis inh 31
CCOc1cc(/C=C2\N=C(SC)SC2=O)cc([N+](=O)[O-])c1OC(C)=O	Artemis inh 33
O=C(Nc1cccc2nsnc12)c1ccc(-c2cccc(Cl)c2)o1	Artemis inh 46
CC1=C(C(=O)Nc2cccc(C)n2)C(c2ccc3c(c2)OCO3)C2=C(CC(c3ccco3)CC2=O)N1 (centres undefined)	none
CCOC(=O)C(NS(=O)(=O)c1ccccc1)(C(F)(F)F)P(=O)(OCC(C)C)OCC(C)C (centres undefined)	none
O=C(c1cccc(S(=O)(=O)N2CCCCC2)c1)N1CCN(S(=O)(=O)c2ccc(F)cc2)CC1	none
COc1ccc(C(=O)N(C(C)C)C(C)C)c(OC)c1	none
COc1ccc(OC)c(S(=O)(=O)N2CCC(C(=O)Nc3cccc(C(F)(F)F)c3)CC2)c1	none
CCOc1ccc(NC(=O)CSc2nnc(Cn3cnc4ccccc43)n2C)cc1	none
COc1ccccc1C(=O)Nc1ccc(N2CCN(Cc3ccccc3)CC2)cc1	none
O=C(Cc1ccccc1)Nc1ccc(N2CCCC2)cc1	Artemis inh 59
O=C(N/N=C/c1ccc(OCCCF)cc1)c1cc(OCC(F)(F)F)ccc1OCC(F)(F)F	none
COc1ccccc1CN(C(=O)c1ccco1)C(C(=O)NC1CCCC1)c1ccncc1 (centres undefined)	Artemis inh 83
COc1ccc(-c2cnn(C3CCS(=O)(=O)C3)c2N)cc1 (centres undefined)	none
COc1ccc(CCN(C(=O)c2ccc(F)cc2)C2=CC3CCC(C2)N3C)cc1OC (centres undefined)	none
Cc1cc(C)n(-c2nc(NC(C)(C)C)nc(NC(C)(C)C)n2)n1	none
Nc1[nH]nc2nc(NCc3ccccc3)c3c(c12)CCN(Cc1ccccc1)C3	none
O=C(Nc1ccc(Cl)c(C(F)(F)F)c1)NC1CC2CCCC(C1)N2C1CC1 (centres undefined)	none
Cc1ccc(Nc2nc(N)nc(CN3CCN(Cc4ccc5c(c4)OCO5)CC3)n2)cc1	none
O=C(O)C(=O)/C(=C\c1ccccc1)c1ccc2ccccc2n1	none
CCOC(=O)C1CCCN(c2cc(C)nc3cc(-c4ccc(Cl)cc4)nn23)C1 (centres undefined)	none
O=C(Nc1cccnc1)C1(F)C(F)(F)C(F)(F)C(F)(F)C(F)(F)C1(F)F	none
CCCCCOCC1CC(C/C(C)=N/Nc2nc(-c3ccccc3)cs2)C(=O)O1 (centres undefined)	none
O=C(O)CC(C(=O)O)N1C(=O)/C(=C/c2ccc(-c3nc4ccccc4s3)o2)SC1=S (centres undefined)	Artemis inh 64
CCCCCCOc1ccc(/C(N)=N/O)cc1	none
O=C(O)COc1ccc2c3c(c(=O)oc2c1)CCC3	none
CC(C)(C)c1ccc(OCCNC(=O)c2ncn[nH]2)cc1	none
COc1ccc2[nH]c3c(NCCN(C(C)C)C(C)C)ncnc3c2c1	none
Cc1ccc(C(=O)Nc2nc3nc(-c4ccccc4)cc(=O)n3[nH]2)cc1	none
Cc1ccc(N=Nc2c(=O)[nH]n3c(=O)cc(C)[nH]c23)cc1	none
O=C(c1ccc2ccccc2n1)N1CCN(c2ccccc2O)CC1	none
CCn1cc(C(=O)NCc2cccnc2)c(=O)c2cc(F)c(N3CCN(C(=O)c4ccco4)CC3)cc21	none
CCOc1ccc(Cc2nc(C)c(CC(=O)N3CCOCC3)c(=O)[nH]2)cc1	none
O=C(O)CCC(=O)Nc1nc(-c2ccccc2)cs1	none
CCOc1c(OC(C)=O)ccc(/C=C2\N=C(SCC)SC2=O)c1[N+](=O)[O-]	Artemis inh 30
CCCn1c2ccccc2c2nnc(SC(CC)C(=O)Nc3cc(C)on3)nc21 (centres undefined)	none
CCCCOc1ccc(NC(=O)CN2CCN(C(=O)OCC)CC2)cc1	none
N#CC1=C(N)Oc2n[nH]c(-c3cccs3)c2C1c1ccoc1 (centres undefined)	Artemis inh 39
Cc1[nH]n2c(=O)cc(-c3ccc([N+](=O)[O-])cc3)nc2c1-c1ccccc1	Artemis inh 32
COC(=O)/C=C/C(=O)Nc1cccnc1	Artemis inh 35
Cc1cc(=O)[nH]c(/N=C(\N)Nc2cccc3ccccc23)n1	none
COc1cc2ccccc2cc1C(=O)Nc1cccnc1	none
COc1ccc(OC)c(NC(=O)c2ccccc2NS(=O)(=O)c2cccc3cccnc23)c1	none
COc1ccccc1CNC(=O)C[n+]1ccccc1	none
O=C(Nc1cccc2nsnc12)c1ccc(F)cc1	none
CCn1nnnc1SCC(=O)NC1CCCC1	none
O=C(COC(=O)Cc1cccs1)Nc1ccccc1	none
N#Cc1c(NCCN)nc(-c2ccccc2)c2c1CCCC2	none
O=C(Nc1nc(-c2ccccn2)cs1)c1ncc(Cl)c(Cl)c1Cl	none
c1ccc(CN2CCN(c3nc(-c4ccccc4)nc4ccccc34)CC2)cc1	none
Cc1csc(Nc2ccccc2C(F)(F)F)n1	none
C=CCn1c(SCC(=O)N(C)C2CCS(=O)(=O)C2)nnc1-c1ccncc1 (centres undefined)	none
Cc1ccc(-c2cc(C(=O)Nc3ccc4c(c3)OCCO4)c3ccccc3n2)cc1	none
CCCCC(=O)Nc1ccc(N2CCCC2)cc1	Artemis inh 44
CCC(=O)Nc1ccc(N2CCN(Cc3ccccc3)CC2)cc1	none
CSc1nc2ccc(NS(=O)(=O)c3ccc4c(c3)OCCO4)cc2s1	Artemis inh 34
COc1cccc(-c2cc(C(F)(F)F)n3ncc(C(=O)O)c3n2)c1	none
N#Cc1c(NCCN)nc(NCc2ccccc2)c2c1CCN(Cc1ccccc1)C2	Artemis inh 58
COc1cc([N+](=O)[O-])ccc1NC(=O)CCCOc1cccc(C)c1	none
COc1ccc(S(=O)(=O)Nc2ccc3c(c2)OCCO3)cc1Cl	none
CCCCOCCCn1c(-c2ccco2)nc2nc3ccccc3nc21	none
CCOC(=O)Cc1cc(=O)n2[nH]c(C)c(-c3ccc(OC)cc3)c2n1	none
CSc1nnc2c3cc(C)ccc3n(Cc3ccccc3)c2n1	Artemis inh 37
Cc1noc(C)c1CSc1nc2ccccc2nc1NS(=O)(=O)c1ccc(Cl)cc1	Artemis inh 33
COc1ccccc1-n1c(C)cc(C=O)c1C	none
Cc1ccc(C2C(C#N)=C(N)Oc3n[nH]c(-c4cccs4)c32)cc1 (centres undefined)	none
Cc1cccc(N(CC(=O)N/N=C/c2cc([N+](=O)[O-])ccc2Cl)S(C)(=O)=O)c1C	none
N#Cc1c(NC(=O)CSc2ncnc3sccc23)oc(-c2ccco2)c1-c1ccco1	Artemis inh 31
Cc1nn(-c2ccccc2)c(Cl)c1C(=O)Nc1nnc(C2CCCC2)s1	none
COC(=O)c1nn(-c2ccccc2)c(Cl)c1/C=N/OCc1ccc(C)cc1	none
CCC1CC2CC(NC(C)=O)C1C2 (centres undefined)	none
O=C(Nc1cccc2nsnc12)c1ccc2c(c1)OCO2	none
O=C1c2ccccc2C(=O)N1CSc1nnc2c3ccccc3n(CCc3ccccc3)c2n1	none
O=S(=O)(Nc1nc2ccccc2nc1NCc1ccco1)c1ccc(Cl)cc1	none
CCOC(=O)c1c(C)nc2c(c(SC)nn2-c2ccccc2)c1N	none
CCNC(=O)CSc1ncnc2sccc12	none
COC(=O)c1[nH]c(=O)c2ccccc2c1O	none
Cc1cc(C(F)F)n2nc(C(=O)Nc3cccnc3Cl)nc2n1	none
COc1ccc2c(c1)[nH]c1c(=O)n(CCCn3ccnc3)cnc12	none
